According to publication PMC7862700, “An all-to-all approach to the identification of sequence-specific readers for epigenetic DNA modifications on cytosine”:

Key:
Test in all cases: DAPPL (digital affinity profiling via proximity ligation, sequencing); 10 mM Tris-HCl pH 7.5, 50 mM NaCl, 1 mM DTT, 4% glycerol, room temperature, 30 min; GST-TFs on glutathione beads, 16-mer random dsDNA library, 0.1% formaldehyde crosslink after washing; high values mean tight binding
Details in all cases: protein: recombinant; tags: N-terminal GST; dsDNA, one strand shown
SPIC = target: T1, SPIC (Homo sapiens, UniProt Q8N5J4 1-248)
T1 sequence: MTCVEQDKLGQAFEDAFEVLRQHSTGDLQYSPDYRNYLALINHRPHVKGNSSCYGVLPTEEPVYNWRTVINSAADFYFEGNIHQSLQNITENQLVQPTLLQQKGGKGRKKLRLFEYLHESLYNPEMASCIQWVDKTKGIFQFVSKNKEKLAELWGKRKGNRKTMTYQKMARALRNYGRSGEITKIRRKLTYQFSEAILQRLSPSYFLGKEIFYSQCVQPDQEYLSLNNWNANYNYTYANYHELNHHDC
Summary of the method: (§1)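 A tag-only sample was pooled with DNA-barcoded human transcription factors that had been expressed in yeast as GST fusions and captured on glutathione beads. The pools were incubated for 30 min at room temperature with 200 nmole of a random double-stranded 16-mer DNA library in Tris/NaCl/DTT/glycerol buffer, then washed, crosslinked with 0.1% formaldehyde, proximity-ligated (BsaI/T4 ligase, 1 h, 37 °C), PCR-amplified and sequenced on an Illumina NextSeq500. Binding signal is each hexamer's read frequency for a factor divided by its frequency for the tag-only sample.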

ETV3L = target: T2, ETV3L (Homo sapiens, UniProt Q6ZN32 1-361)
T2 sequence: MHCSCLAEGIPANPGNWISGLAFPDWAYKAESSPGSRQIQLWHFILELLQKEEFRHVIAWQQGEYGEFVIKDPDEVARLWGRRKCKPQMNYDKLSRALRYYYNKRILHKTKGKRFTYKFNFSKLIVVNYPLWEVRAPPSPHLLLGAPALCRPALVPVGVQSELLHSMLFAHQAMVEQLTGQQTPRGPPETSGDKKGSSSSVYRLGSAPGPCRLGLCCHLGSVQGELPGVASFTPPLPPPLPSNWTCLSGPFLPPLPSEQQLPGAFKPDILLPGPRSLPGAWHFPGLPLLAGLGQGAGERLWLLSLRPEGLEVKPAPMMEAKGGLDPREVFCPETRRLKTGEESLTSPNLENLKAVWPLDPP
Summary of the method: as §1

GABPA = target: T3, GABPA (Homo sapiens, UniProt Q06546 1-454)
T3 sequence: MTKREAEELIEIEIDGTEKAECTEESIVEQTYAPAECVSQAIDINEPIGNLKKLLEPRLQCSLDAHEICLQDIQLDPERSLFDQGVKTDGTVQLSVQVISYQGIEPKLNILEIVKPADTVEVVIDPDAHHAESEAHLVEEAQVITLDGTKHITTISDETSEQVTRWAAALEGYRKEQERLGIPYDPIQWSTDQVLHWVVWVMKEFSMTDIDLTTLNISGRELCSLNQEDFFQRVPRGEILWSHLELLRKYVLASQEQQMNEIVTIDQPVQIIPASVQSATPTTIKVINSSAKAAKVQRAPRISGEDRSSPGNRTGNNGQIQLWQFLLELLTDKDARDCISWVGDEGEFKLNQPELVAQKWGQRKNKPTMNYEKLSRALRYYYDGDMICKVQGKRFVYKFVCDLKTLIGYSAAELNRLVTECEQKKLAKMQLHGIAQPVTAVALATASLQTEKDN
Summary of the method: as §1

ELK4 = target: T4, ELK4 (Homo sapiens, UniProt P28324-2 1-405)
T4 sequence: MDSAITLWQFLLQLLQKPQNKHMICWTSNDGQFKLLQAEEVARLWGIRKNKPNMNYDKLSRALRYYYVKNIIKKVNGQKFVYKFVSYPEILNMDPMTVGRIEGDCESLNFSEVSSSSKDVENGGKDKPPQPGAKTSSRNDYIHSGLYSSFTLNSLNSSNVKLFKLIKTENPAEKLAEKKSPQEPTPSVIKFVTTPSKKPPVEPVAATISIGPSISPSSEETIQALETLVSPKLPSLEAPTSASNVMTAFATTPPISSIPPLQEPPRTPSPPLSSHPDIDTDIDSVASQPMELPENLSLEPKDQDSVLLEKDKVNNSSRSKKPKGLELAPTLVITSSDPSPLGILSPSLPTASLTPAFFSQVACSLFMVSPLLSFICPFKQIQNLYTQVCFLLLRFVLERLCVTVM
Summary of the method: as §1

ELF3 = target: T5, ELF3 (Homo sapiens, UniProt P78545 1-371)
T5 sequence: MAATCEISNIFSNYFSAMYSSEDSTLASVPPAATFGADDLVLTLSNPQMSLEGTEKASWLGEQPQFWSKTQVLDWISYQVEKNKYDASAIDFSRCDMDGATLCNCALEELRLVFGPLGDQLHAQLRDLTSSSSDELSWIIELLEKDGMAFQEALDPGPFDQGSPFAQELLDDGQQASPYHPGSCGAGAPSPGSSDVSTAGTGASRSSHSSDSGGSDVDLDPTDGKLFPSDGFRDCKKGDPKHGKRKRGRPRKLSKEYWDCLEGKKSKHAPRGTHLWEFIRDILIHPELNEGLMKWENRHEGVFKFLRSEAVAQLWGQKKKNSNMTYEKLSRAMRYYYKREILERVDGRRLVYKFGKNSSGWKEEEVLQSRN
Summary of the method: as §1

ELF1 = ELF1 (Homo sapiens, UniProt P32519 1-619)
Summary of the method: as §1

SPI1 = SPI1 (Homo sapiens, UniProt P17947 1-270)
Summary of the method: as §1

ETV1 = ETV1 (Homo sapiens, UniProt P50549 1-477)
Summary of the method: as §1

SPDEF = target: T6, SPDEF (Homo sapiens, UniProt O95238 1-335)
T6 sequence: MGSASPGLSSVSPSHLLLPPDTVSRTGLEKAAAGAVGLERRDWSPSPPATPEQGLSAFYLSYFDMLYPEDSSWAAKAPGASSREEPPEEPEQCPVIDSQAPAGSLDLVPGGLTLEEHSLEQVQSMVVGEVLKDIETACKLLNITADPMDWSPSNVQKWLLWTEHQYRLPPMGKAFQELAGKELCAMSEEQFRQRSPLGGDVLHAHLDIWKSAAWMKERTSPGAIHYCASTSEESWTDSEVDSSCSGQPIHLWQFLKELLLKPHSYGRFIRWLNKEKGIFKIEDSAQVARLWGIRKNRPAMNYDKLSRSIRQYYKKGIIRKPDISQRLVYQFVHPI
Summary of the method: as §1

ETV6 = ETV6 (Homo sapiens, UniProt P41212 1-452)
Summary of the method: as §1

ELF5 = target: T7, ELF5 (Homo sapiens, UniProt Q9UKW6-2 1-255)
T7 sequence: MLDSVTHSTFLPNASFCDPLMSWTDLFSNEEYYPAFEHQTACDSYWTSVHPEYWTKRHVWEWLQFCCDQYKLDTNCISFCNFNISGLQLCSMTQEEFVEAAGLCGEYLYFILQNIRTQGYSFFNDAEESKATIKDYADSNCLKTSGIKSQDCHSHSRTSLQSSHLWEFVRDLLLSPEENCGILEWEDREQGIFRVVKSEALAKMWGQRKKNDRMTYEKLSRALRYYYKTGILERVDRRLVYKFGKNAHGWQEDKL
Summary of the method: as §1

ETV2 = target: T8, ETV2 (Homo sapiens, UniProt O00321 1-342)
T8 sequence: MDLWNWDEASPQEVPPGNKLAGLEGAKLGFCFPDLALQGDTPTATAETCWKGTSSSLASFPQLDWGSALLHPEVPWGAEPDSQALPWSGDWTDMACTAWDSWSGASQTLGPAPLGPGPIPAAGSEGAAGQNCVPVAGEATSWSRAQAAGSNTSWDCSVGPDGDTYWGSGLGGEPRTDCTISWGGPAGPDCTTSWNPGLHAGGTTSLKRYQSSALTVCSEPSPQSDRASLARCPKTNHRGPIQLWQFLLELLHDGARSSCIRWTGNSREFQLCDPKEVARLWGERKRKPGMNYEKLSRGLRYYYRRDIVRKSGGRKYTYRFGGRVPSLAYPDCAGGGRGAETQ
Summary of the method: as §1

ETV3 = target: T9, ETV3 (Homo sapiens, UniProt P41162-2 1-143)
T9 sequence: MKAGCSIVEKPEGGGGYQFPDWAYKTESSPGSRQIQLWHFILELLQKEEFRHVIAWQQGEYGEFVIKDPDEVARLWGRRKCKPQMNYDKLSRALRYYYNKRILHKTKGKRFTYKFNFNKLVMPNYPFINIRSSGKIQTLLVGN
Summary of the method: as §1

SPIB = SPIB (Homo sapiens, UniProt Q01892 1-262)
Summary of the method: as §1

ETV1, sequence (P50549 whole entry): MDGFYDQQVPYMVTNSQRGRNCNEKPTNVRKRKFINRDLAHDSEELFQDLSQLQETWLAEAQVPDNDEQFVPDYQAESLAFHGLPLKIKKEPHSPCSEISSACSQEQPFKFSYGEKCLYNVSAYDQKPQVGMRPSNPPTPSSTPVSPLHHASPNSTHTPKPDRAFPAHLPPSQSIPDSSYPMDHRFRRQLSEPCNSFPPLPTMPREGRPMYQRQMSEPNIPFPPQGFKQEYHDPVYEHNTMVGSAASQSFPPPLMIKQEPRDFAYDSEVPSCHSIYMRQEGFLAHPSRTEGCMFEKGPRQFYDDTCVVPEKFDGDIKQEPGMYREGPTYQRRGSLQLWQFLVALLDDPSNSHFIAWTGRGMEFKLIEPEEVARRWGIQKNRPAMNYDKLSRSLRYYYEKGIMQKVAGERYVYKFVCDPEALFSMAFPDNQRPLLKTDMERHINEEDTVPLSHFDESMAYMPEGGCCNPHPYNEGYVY
ETV6, sequence (P41212 whole entry): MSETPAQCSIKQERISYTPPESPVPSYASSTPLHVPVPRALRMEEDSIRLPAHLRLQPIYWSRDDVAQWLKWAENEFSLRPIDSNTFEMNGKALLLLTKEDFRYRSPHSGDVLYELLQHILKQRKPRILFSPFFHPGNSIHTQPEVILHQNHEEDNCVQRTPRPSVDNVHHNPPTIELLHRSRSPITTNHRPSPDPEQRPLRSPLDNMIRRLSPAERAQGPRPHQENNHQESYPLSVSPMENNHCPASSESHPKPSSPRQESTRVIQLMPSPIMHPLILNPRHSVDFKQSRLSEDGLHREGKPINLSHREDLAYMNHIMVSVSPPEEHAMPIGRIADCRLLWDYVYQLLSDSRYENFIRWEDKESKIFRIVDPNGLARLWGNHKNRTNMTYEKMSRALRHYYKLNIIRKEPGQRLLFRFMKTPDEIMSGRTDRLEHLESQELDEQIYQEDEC
ELF1, sequence (P32519 whole entry): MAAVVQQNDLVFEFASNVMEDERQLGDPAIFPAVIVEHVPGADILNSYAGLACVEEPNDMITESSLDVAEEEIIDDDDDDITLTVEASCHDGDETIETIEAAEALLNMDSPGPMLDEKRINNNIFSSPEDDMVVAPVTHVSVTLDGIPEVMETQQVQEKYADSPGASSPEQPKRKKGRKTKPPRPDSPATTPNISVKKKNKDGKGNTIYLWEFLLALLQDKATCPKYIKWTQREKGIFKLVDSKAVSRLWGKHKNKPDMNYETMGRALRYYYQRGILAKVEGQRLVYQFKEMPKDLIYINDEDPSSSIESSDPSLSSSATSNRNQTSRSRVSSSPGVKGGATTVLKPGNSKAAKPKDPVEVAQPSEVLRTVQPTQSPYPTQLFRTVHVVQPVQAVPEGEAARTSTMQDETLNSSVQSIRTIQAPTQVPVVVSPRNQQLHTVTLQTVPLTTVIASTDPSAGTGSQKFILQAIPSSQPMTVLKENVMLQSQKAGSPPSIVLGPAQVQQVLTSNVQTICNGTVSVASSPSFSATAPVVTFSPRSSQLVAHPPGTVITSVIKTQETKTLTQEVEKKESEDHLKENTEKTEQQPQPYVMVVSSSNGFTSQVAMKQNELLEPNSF
SPIB, sequence (Q01892 whole entry): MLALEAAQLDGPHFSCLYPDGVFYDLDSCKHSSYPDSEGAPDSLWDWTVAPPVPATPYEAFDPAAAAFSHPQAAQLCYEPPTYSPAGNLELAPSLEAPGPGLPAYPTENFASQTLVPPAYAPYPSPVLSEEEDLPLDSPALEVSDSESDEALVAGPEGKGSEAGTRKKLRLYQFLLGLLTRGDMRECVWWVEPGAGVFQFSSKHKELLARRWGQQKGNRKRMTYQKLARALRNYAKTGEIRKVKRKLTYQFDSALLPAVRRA

In the case of AGCATG, the binding signal (SPIC) was 1.07 fold enrichment (6-mer frequency, TF over GST control) and the binding signal (ETV3L) was 1.02 fold enrichment (6-mer frequency, TF over GST control).
With ATAGTC the binding signal (GABPA) was 1.01 fold enrichment (6-mer frequency, TF over GST control), the binding signal (SPIC) was 1.1 fold enrichment (6-mer frequency, TF over GST control) and the binding signal (ELK4) was 1.04 fold enrichment (6-mer frequency, TF over GST control). The binding signal (ELF3) was 1.07 fold enrichment (6-mer frequency, TF over GST control).
In the case of CACGGC, the binding signal (ELF1) was 1.04 fold enrichment (6-mer frequency, TF over GST control), the binding signal (SPI1) was 1.01 fold enrichment (6-mer frequency, TF over GST control) and the binding signal (SPIC) was 1.03 fold enrichment (6-mer frequency, TF over GST control). For the same sequence, the binding signal (ETV1) was 1 fold enrichment (6-mer frequency, TF over GST control), the binding signal (ETV3L) was 1.07 fold enrichment (6-mer frequency, TF over GST control) and the binding signal (SPDEF) was 1.03 fold enrichment (6-mer frequency, TF over GST control). For the same sequence, the binding signal (ETV6) was 1.05 fold enrichment (6-mer frequency, TF over GST control).
CGGGTT was tested, and the binding signal (SPIC) was 1 fold enrichment (6-mer frequency, TF over GST control), the binding signal (SPDEF) was 1.09 fold enrichment (6-mer frequency, TF over GST control) and the binding signal (ELF5) was 1.02 fold enrichment (6-mer frequency, TF over GST control).
For CGCAAT, the binding signal (SPIC) was 1.01 fold enrichment (6-mer frequency, TF over GST control), the binding signal (ETV2) was 1.04 fold enrichment (6-mer frequency, TF over GST control) and the binding signal (ETV3) was 1.01 fold enrichment (6-mer frequency, TF over GST control).
For GTGATG, the binding signal (SPIB) was 1.04 fold enrichment (6-mer frequency, TF over GST control), the binding signal (SPIC) was 1.01 fold enrichment (6-mer frequency, TF over GST control) and the binding signal (ELK4) was 1.18 fold enrichment (6-mer frequency, TF over GST control). For the same sequence, the binding signal (ETV1) was 1.03 fold enrichment (6-mer frequency, TF over GST control).
